Measured values as given in PubChem BioAssay (Tox21).
Inconclusive results are not listed. A number with no mark means an inactive call. The call rests on the fitted dose curve; in most records, active means well fitted cell-killing curve with a large enough effect in the repeat runs; inconclusive means weak or mixed curves; inactive means flat fitted curve, though single readings scatter.

Assay: qHTS assay to identify small molecule antagonists of the estrogen related receptor (ERR) signaling pathway - cell viability counter screen (AID 1224818)
Details: ERR reporter cell line viability counter screen; series mostly up to 46.1 µM; viability change, negative = cytotoxic: at the top concentration
How it was run: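 ERR cells, 2,000/well; 6 h settle at 37 C/5% CO2; compound pin transfer (DMSO); 17.5 h at 37 C; CellTiter-Fluor, 30 min, fluorescence read.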
On the % scale 0 is the no-effect control and ±100 the full control effect.

| SMILES | viability change, negative = cytotoxic [%] |
| --- | --- |
| O=c1cc(O)cc(/C=C/c2ccc(O)c(O)c2)o1 | 7.84 |
| Nc1nc2[nH]c(=O)cnc2c(=O)[nH]1 | 7.2 |
| N#CC(=C(\N)Sc1ccccc1N)/C(C#N)=C(/N)Sc1ccccc1N | -13.7 |
| CCCCCCCCCCCCCCCCCCOC[C@H](COP(=O)([O-])OCC[N+](C)(C)C)OC | -8.26 |
| Fc1ccc(CN(C2=NCCN2)c2c(Cl)cccc2Cl)cc1 | -2.78 |
| Nc1ncnc2c1nc(Sc1ccc(Cl)cc1)n2[C@H]1OC2COP(=O)(O)O[C@@H]2C1O (stereo not given in full) | 1.66 |
| NCC(O)C1CCCCCCC1 (stereo not given) | 16.1 |
| O=C1CCC(c2ccc(-n3ccnc3)cc2)=NN1 | 8.87 |
| CC(O)C(O)[C@H]1CNc2nc(N)[nH]c(=O)c2N1 (stereo not given in full) | 13.2 |
| Cn1c(=O)c2c(nc(/C=C/c3cccc(Cl)c3)n2C)n(C)c1=O | 6.34 |
| O=C(O)c1cc2cc(F)ccc2[nH]1 | -1.31 |
| COc1cc(C(O)CO)ccc1OS(=O)(=O)O (stereo not given) | 5.52 |
| Cc1nc2n(c(=O)c1CCN1CCC(c3noc4cc(F)ccc34)CC1)CCCC2O (stereo not given) | 3.38 |
| Nc1nc(SCc2ccc([N+](=O)[O-])cc2)c2ncn([C@@H]3O[C@H](CO)C(O)[C@H]3O)c2n1 (stereo not given in full) | -8.42 |
| CCOC(=O)C12CC1/C(=N/O)c1ccccc1O2 (stereo not given) | -0.972 |
| CCCCCCN(CCCCCC)C(=O)Cc1c(-c2ccc(F)cc2)[nH]c2ccccc12 | -4.03 |
| c1ccc(CN2CCC3(CCCc4ccccc43)CC2)cc1 | -18.9 |
| Nc1cc(Cl)c(NC2=NCCN2)c(Cl)c1 | 10.3 |
| Nc1nc2c(ncn2[C@@H]2O[C@H](CO)[C@@H](O)[C@@H]2O)c(=O)[nH]1 | -5.51 |
| C[C@@]1(C2CCCC2)Cc2cc(OCC(=O)O)c(Cl)c(Cl)c2C1=O | -7.05 |

| SMILES | viability change, negative = cytotoxic [%] |
| --- | --- |
| CN1C2CCCC1CC(NC(=O)c1nn(C)c3ccccc13)C2 (stereo not given) | 11.4 |
| N#C/C(=C\c1ccc(O)c(O)c1)C(=O)c1ccc(O)c(O)c1 | -2.74 |
| S=C(Nc1ccccc1)Nc1nccs1 | -16.4 |
| N[C@@H](CCCC(=O)O)C(=O)O | 11.1 |
| COc1ccc2c(c1)c(CC(=O)O)c(C)n2C(=O)c1ccccc1 | -4.82 |
| CS(=O)(=O)c1cccc(CNc2nc(Nc3ccc4c(c3)CCC(=O)N4)ncc2C(F)(F)F)c1 | -20.9 |
| C=C[C@H]1CN2CC[C@@H]1C[C@@H]2[C@@H](O)c1ccnc2ccc(OC)cc12 | -6.98 |
| NC(=O)c1cc[n+](CC2=C(C(=O)O)N3C(=O)[C@@H](NC(=O)[C@@H](c4ccccc4)S(=O)(=O)[O-])[C@H]3SC2)cc1 | 4.99 |
| Nc1nc2c(nc(Br)n2C2OC3COP(=O)(O)O[C@@H]3C2O)c(=O)[nH]1 (stereo not given in full) | 10.4 |
| COCCOc1cc2nc[nH]c(=O)c2cc1OCCOC | 11.4 |
| N[C@@H](Cc1ccc(O)c(O)c1)C(=O)O | 9.7 |
| CC#CCOC(=O)c1c(C)nc2sc3c(c2c1N)CCC(O)C3 (stereo not given) | -30.1 |
| CN1CCC2(CCN3CCc4c(oc5ccccc45)C3C2)N(C)C1=O (stereo not given) | -2.96 |
| CC(N)(C(=O)O)c1ccc(C(=O)O)cc1 (stereo not given) | -2.72 |
| O=C(O)Cc1ccc(O)c(O)c1 | 12.9 |
| Cn1c(=O)c2[nH]c(-c3ccc(S(=O)(=O)O)cc3)nc2n(C)c1=O | 12.4 |
| O[Si](CCCN1CCCCC1)(c1ccc(F)cc1)C1CCCCC1 (stereo not given) | -18.3 |
| CN(CCCOc1ccc(Cc2ccccc2)cc1)CCC(=O)O | 2.7 |
| COc1ccc(Br)cc1S(=O)(=O)NC(=O)/C=C/c1ccccc1Cc1ccc2ccccc2c1 | 5.54 |
| C=CC1(C)CC(=O)C2(O)C(C)(O1)C(OC(C)=O)C(O)C1C(C)(C)CCC(O)C12C (stereo not given) | -9.55 |
